In PubChem BioAssay AID1159580 (chemical genetic matrix, 2015):
Where “and” joins values, the source holds several entries; their conditions need not be identical. Equal values may be shown once. In all, about 5,500 compounds went through this assay and about 2,000 (36%) were called active. Inconclusive results (about 18%) are left out. Cut-off read from the data, not from the text of the source: active = normalized growth mostly below about 0.91 (no sharp cut-off); inconclusive = no clear call, values can overlap the other calls; inactive = mostly above about 0.92. Some of the results follow.

Experiment: chemical genetic growth profiling, strain panel (AID 1159580);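 note: tested at 20 µM; growth read once vehicle control cultures reached saturation at 30 °C; 1 = growth at the plate median or of vehicle wells; lower values mean less growth of the strain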
Details: S. cerevisiae deletion strains, growth OD

Measured: normalized growth

CC[C@@]1(O)C(=O)OCc2c1cc1n(c2=O)Cc2cc3ccccc3nc2-1
0.94 (inactive) and 0.843 (active): locus YHR030C, strain SLT2, stronger effect = lower value
inactive: locus YBR021W, strain FUR4, stronger effect = lower value 0.889 | locus YBR171W, strain sec66, stronger effect = lower value 0.949 | locus YBR229C, strain ROT2, stronger effect = lower value 0.982 | locus YBR279W, strain paf1, stronger effect = lower value 0.98 | locus YDL040C, strain nat1, stronger effect = lower value 0.952 | locus YDR150W, strain NUM1, stronger effect = lower value 0.998 | locus YEL061C, strain CIN8, stronger effect = lower value 0.947 | locus YER110C, stronger effect = lower value 0.944 | locus YER111C, strain swi4, stronger effect = lower value 0.97 | locus YER155C, strain BEM2 (second series), stronger effect = lower value 0.887 | locus YGL167C, strain pmr1, stronger effect = lower value 0.95 | locus YHR013C, strain ard1, stronger effect = lower value 0.868 | locus YHR027C, strain rpn1, stronger effect = lower value 0.933 | locus YHR094C, strain hxt1, stronger effect = lower value 0.941 | locus YIL066C, strain RNR3, stronger effect = lower value 0.921 | locus YJL134W, strain LCB3, stronger effect = lower value 0.997 | locus YJL168C, strain set2, stronger effect = lower value 0.961
active: locus YAL013W, strain DEP1, stronger effect = lower value 0.829 | locus YAL021C, strain ccr4, stronger effect = lower value 0.327 | locus YAL026C, strain drs2, stronger effect = lower value 0.626 | locus YAL030W, strain snc1, stronger effect = lower value 0.813 | locus YBL061C, strain skt5, stronger effect = lower value 0.859 | locus YBR009C, strain hhf1, stronger effect = lower value 0.681 | locus YBR023C, strain chs3, stronger effect = lower value 0.803 | locus YBR231C, strain swc5, stronger effect = lower value 0.696 | locus YCL011C, strain gbp2, stronger effect = lower value 0.577 | locus YCL016C, strain dcc1, stronger effect = lower value 0.134 | locus YCL029C, strain bik1, stronger effect = lower value 0.884 | locus YCL061C, strain MRC1, stronger effect = lower value 0.821 | locus YCL069W, strain vba3, stronger effect = lower value 0.788 | locus YCR088W, strain abp1, stronger effect = lower value 0.747 | locus YDL005C, strain med2, stronger effect = lower value 0.882 | locus YDL035C, strain GPR1, stronger effect = lower value 0.843 | locus YDL074C, strain BRE1, stronger effect = lower value 0.613 | locus YDL101C, strain DUN1, stronger effect = lower value 0.654 | locus YDL134C, strain PPH21, stronger effect = lower value 0.81 | locus YDL185W, strain tfp1, stronger effect = lower value 0.782 | locus YDL192W, strain arf1, stronger effect = lower value 0.838 | locus YDR001C, strain nth1, stronger effect = lower value 0.882 | locus YDR069C, strain doa4, stronger effect = lower value 0.767 | locus YDR101C, strain arx1, stronger effect = lower value 0.897 | locus YDR137W, strain rgp1, stronger effect = lower value 0.74 | locus YDR159W, strain sac3, stronger effect = lower value 0.821 | locus YDR162C, strain NBP2, stronger effect = lower value 0.688 | locus YDR195W, strain ref2 0.538 | locus YDR297W, strain sur2, stronger effect = lower value 0.884 | locus YDR318W, strain mcm21, stronger effect = lower value 0.796 | locus YDR334W, strain swr1, stronger effect = lower value 0.786 | locus YDR335W, strain msn5, stronger effect = lower value 0.841 | locus YDR388W, stronger effect = lower value 0.793 | locus YDR392W, strain spt3, stronger effect = lower value 0.284 | locus YDR502C, strain sam2, stronger effect = lower value 0.803 | locus YEL003W, strain gim4, stronger effect = lower value 0.834 | locus YEL037C, strain rad23, stronger effect = lower value 0.851 | locus YEL061C, strain CIN8 (second series), stronger effect = lower value 0.848 | locus YER015W, strain faa2, stronger effect = lower value 0.784 | locus YER016W, strain bim1, stronger effect = lower value 0.754 | locus YER155C, strain BEM2, stronger effect = lower value 0.837 | locus YER167W, strain BCK2, stronger effect = lower value 0.82 | locus YFR010W, strain ubp6, stronger effect = lower value 0.617 | locus YGL078C, strain dbp3, stronger effect = lower value 0.883 | locus YGL086W, strain mad1, stronger effect = lower value 0.847 | locus YGL173C, strain kem1, stronger effect = lower value 0.882 | locus YGL227W, strain vid30, stronger effect = lower value 0.894 | locus YGL240W, strain doc1, stronger effect = lower value 0.565 | locus YGL248W, strain PDE1, stronger effect = lower value 0.879 | locus YGL253W, strain hxk2, stronger effect = lower value 0.885 | locus YGR135W, strain pre9, stronger effect = lower value 0.878 | locus YGR229C, strain SMI1, stronger effect = lower value 0.384 | locus YGR252W, strain gcn5, stronger effect = lower value 0.655 | locus YHR079C, strain IRE1 (second series), stronger effect = lower value 0.801 | locus YHR079C, strain IRE1, stronger effect = lower value 0.791 | locus YHR129C, strain ARP1, stronger effect = lower value 0.801 | locus YHR142W, strain chs7, stronger effect = lower value 0.772 | locus YHR200W, strain rpn10, stronger effect = lower value 0.711 | locus YIL073C, strain SPO22, stronger effect = lower value 0.598 | locus YIL125W, strain kgd1, stronger effect = lower value 0.774 | locus YIR030C, strain dcg1, stronger effect = lower value 0.826 | locus YJL092W, strain hpr5, stronger effect = lower value 0.22 | locus YJL095W, strain BCK1 (second series), stronger effect = lower value 0.855 | locus YJL095W, strain BCK1, stronger effect = lower value 0.751 and 0.84 | locus YJL115W, strain asf1, stronger effect = lower value 0.132 | locus YJL129C, strain trk1, stronger effect = lower value 0.537 | locus YJL154C, strain vps35, stronger effect = lower value 0.811 | locus YJL164C, strain tpk1, stronger effect = lower value 0.634 | locus YJL166W, strain qcr8, stronger effect = lower value 0.748 | locus YJL187C, strain SWE1 (second series), stronger effect = lower value 0.848 | locus YJL187C, strain SWE1, stronger effect = lower value 0.876 | locus YJR043C, strain POL32, stronger effect = lower value 0.561
